Results published in PubChem BioAssay.
Unmarked numbers belong to inactive results. Active and inactive are the calls of the source. The rule behind the calls is not given here.

Target: L-lactate dehydrogenase (Plasmodium falciparum (isolate CDC / Honduras)) (UniProt Q27743)
Test: PfLDH activity inhibition – cell lysate, 3D7 strain, counter-screen for P. falciparum growth inhibition project (AID 2304);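 note: 0% = vehicle and 100% = reference inhibitor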
Settings: P. falciparum 3D7 crude extract, LDH APAD/NBT absorbance; at 2 µM; stronger effect = higher value

Chain of L-lactate dehydrogenase (Plasmodium falciparum (isolate CDC / Honduras)) (Q27743 whole entry, looked up): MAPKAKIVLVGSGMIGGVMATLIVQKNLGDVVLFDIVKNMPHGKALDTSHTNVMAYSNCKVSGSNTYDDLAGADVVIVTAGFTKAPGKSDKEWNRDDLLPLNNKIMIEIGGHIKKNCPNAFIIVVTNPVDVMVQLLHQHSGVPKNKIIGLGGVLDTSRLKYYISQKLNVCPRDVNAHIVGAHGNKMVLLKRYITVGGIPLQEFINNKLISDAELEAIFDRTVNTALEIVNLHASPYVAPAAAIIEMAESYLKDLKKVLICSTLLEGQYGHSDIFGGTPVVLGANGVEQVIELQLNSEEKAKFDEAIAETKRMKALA

SMILES	inhibition [%]
O=C(Nc1ccc(N2CCN(C(=O)C=Cc3ccccc3)CC2)c(Cl)c1)c1ccc([N+](=O)[O-])o1	-5
CCCN1CCN(CCCNC(=O)c2cc3c(-c4ccc(Cl)cc4)nn(C)c3s2)CC1	-3
Cn1nccc1C(=O)NCCNCc1ccc(-c2ccc(-c3nc4ccc(F)cc4[nH]3)cc2)cc1	-5
O=C(Nc1ccc(Cl)c(-c2nc3ccccc3[nH]2)c1)c1ccc(-c2ccc(Cl)cc2)o1	0
COc1cc(N(Cc2ccccc2C)S(=O)(=O)Cc2ccccc2[N+](=O)[O-])c(OC)cc1Cl	-2
Cc1onc(-c2ccccc2)c1C(=O)Nc1nc(-c2ccccn2)nc2ccsc12	-4
N#Cc1cc(C(=O)Nc2ccccc2)c(N)nc1SCC(=O)Nc1ccc(Br)cc1	1
O=C(Nc1ccc(Oc2ccccc2)cc1)N[C@H]1CCN(Cc2ccc(OCCCN3CCCCC3)cc2)C1	-6
CCOC(=O)NC1=NC(C)(C)N(OCCCOc2cc(Cl)c(Cl)cc2Cl)C(N)=N1	-2
Cc1ccc(/C=C/C(=O)NC2CCC(N3CCC(c4ccccc4C)CC3)CC2)cc1F (stereo not drawn)	2
Cc1ccc(CNC(=O)[C@H](CCCN)Nc2cc(C)nc(NCC3CCCCC3)n2)cc1	0

Tested on: not listed separately
Test: inhibition of 3D7 malaria parasite growth – strain 3D7 (AID 2306);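 note: 0% = DMSO wells and 100% = chloroquine plus artemisinin control wells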
Settings: P. falciparum 3D7 erythrocytic growth, LDH absorbance, 72 h; at 2 µM; stronger effect = higher value

SMILES	growth inhibition
CC(C)N1CCN(C(CN2CCN(CCCOc3ccccc3-c3ccccc3)CC2)c2ccc(F)cc2)CC1 (stereo not drawn)	100% (active)
Cc1cc(OCCCN2CCC(NS(=O)(=O)c3cc(Br)c(Cl)s3)CC2)c2ccccc2n1	95% (active)
Cc1nnsc1C(=O)Nc1ccc(-c2ccc(-c3nc4c(C)cccc4[nH]3)s2)cc1	100% (active)
CN(C)CCCNc1ncnc2c1[nH]c1ccc(Cl)cc12	99% (active)
Cc1cc(N)cc2[nH]c(-c3ccc(N)cc3)nc12	96% (active)
O=C(Nc1cccc(CN2CCN(C(=O)c3cccc(F)c3)CC2)c1)c1cccs1	95% (active)
OCCN1CCN(C(=S)Nc2ccccc2)CC1	97% (active)
CC(=O)Oc1c(C2CCN(CCCCNC(=O)c3ccc(NC(=O)c4ccc(Cl)cc4)cc3)CC2)ccc2ccccc12	101% (active)
CCOC(=O)c1c(CNc2ccncc2)n(C)c2cc(Br)c(OC(C)=O)cc12	96% (active)
O=C(Nc1ccccc1N1CCOCC1)c1ncoc1-c1ccccc1C(F)(F)F	89% (active)
Cc1nc(-c2cccc(Nc3nccc(NCC(O)c4ccc(C(F)(F)F)cc4)n3)c2)cs1 (stereo not drawn)	100% (active)
OCc1c(Cl)cc(Cl)cc1CNCCCNc1nc2ccccc2[nH]1	102% (active)
COC(=O)c1cccc(CNCc2cccc(-c3cccc(-c4nc5ccc(F)cc5[nH]4)c3)c2)c1	101% (active)
CC(C)(C)c1ccc(OC(=O)c2ccc(NC(=O)N[C@@H](Cc3ccc(O)cc3)C(=O)NC3CCN(Cc4ccc(O)cc4)C3)cc2)cc1 (stereo partly drawn)	92% (active)
CN1CCC(N(Cc2ccc(-c3ccc(C(F)(F)F)cc3)cc2)C(=O)Cn2cc(Cc3cnn(C)c3)c(=O)nc2SCc2cccc(F)c2F)CC1	88% (active)
c1ccc2c(CNc3ccnc(NCc4cccc5ccccc45)n3)cccc2c1	99% (active)
O=C(Nc1cccc(CN2CCN(Cc3ccc(O)cc3)CC2)c1)c1cc2ccccc2s1	100% (active)
CC(=O)Nc1ccc(C(=O)Nc2ccc(-c3csc(-c4nc5ccccc5[nH]4)c3)cc2)cn1	93% (active)
CC1(C)N=C(N)N=C(N)N1OCc1ccc(-c2ccccc2)cc1	95% (active)
Cc1ccc2c(NN=Cc3cccc(Cl)c3)cc(C)nc2c1	96% (active)
COc1ccc2nccc([C@@H](O)CN3CCC(NCc4cc5cc(C)ccc5s4)CC3)c2c1	92% (active)
Cc1cccc2sc(N(CCCn3ccnc3)C(=O)C=Cc3cccs3)nc12	91% (active)
O=C(NCCCCN1CCC(c2ccc3c(c2OCC(O)c2ccc(Cl)cc2)CCCC3)CC1)c1ccc(-c2ccc(C(F)(F)F)cc2)cc1 (stereo not drawn)	89% (active)
OC(CNCCc1ccccc1)Cn1c2ccc(Cl)cc2c2cc(Cl)ccc21 (stereo not drawn)	98% (active)
Cc1cc(N(C)C2CCN(CC3CCCCC3)C2)nc(Nc2ccc(Cl)cc2)n1 (stereo not drawn)	98% (active)
COc1ccc(CN2CCC(NCc3ccc(C(F)(F)F)cc3)CC2)cc1	97% (active)
O=C(Cc1ccccc1)NC(CCN1CCC(N(C2CC2)S(=O)(=O)c2cccc(C(F)(F)F)c2)CC1)c1ccc(Cl)c(Cl)c1 (stereo not drawn)	85% (active)
